Active and inactive are the calls of the source. Rule for the calls: active = hit-call score of the fitted dose curve at least 0.9, where 1 is the maximum; inactive = score below 0.9.
The compounds below were run on CYP4A11 (gene 1579) (assay: LTEA_HepaRG_CYP4A11: Life Technologies and Expression Analysis (LTEA) Assay for CYP4A11 using HepaRG (AID 2283486)). Settings: mRNA level, 48 h; actives raise or lower the signal.
Description: LTEA_HepaRG is a cell based, multiplexed-readout assay that uses HepaRG, a human liver cell line, with measurements taken at 48 hours after chemical dosing on a 96-well plate.LTEA_HepaRG_CYP4A11 is one of 102 assay component(s) measured in the LTEA HepaRG cell culture assay. It is a marker of NR mediated metabolism.Data from the assay component LTEA_HepaRG_CYP4A11 was analyzed into 1 endpoint. This assay endpoint, LTEA_HepaRG_CYP4A11, was analyzed with bidirectional fitting relative to DMSO as the negative control and baseline of activity. Using a type of inducible reporter, measures of mRNA induction for gain or loss-of-signal activity can be used to understand regulation of transcription factor activity. To generalize the intended target to other relatable targets, this assay endpoint is annotated to the cyp intended target family, where the subfamily is xenobiotic metabolism.
A total of 1060 chemcials from the ToxCast library were tested in eight-point concentration-response experiments. Cell culture and cytotoxicity assays were conducted at Thermo Fisher Scientific's Custom Services facility (Madison, WI). A single lot of human HepaRG cells (Thermo Fisher Scientific, Frederick, MD) was used for the cell culture experiments. 96-well format collagen type I coated plates of human HepaRG cells were prepared using established methods. Briefly, cryopreserved HepaRG cells were thawed, plated at a density of approximately 100,000 cells/well in HepaRG Thaw, Plate, and General Purpose media (HPRG770, Thermo Fisher Scientific), and incubated for 48 hours. 0.5% DMSO was selected as vehicle control to balance the requisite need of DMSO in HepaRG cultures to maintain differentiation (for example, baseline metabolism, proportions of hepatocytes vs. cholangiocytes), while enabling further hepatic receptor pathway activation (for example, PXR and CAR) in response to chemical exposure. 48 hours after plating, the culture medium was replaced with HepaRG Serum-Free Incudtion Media. Cells were exposed to each test chemical in duplicate and maintained in CO2 incubators for another 48 hours. Chemical plates were thawed to room temperature and 200x concentrations of treatment groups were prepared. 8-point conentration-reponse curves were made with the highest exposure at 100 uM, followed by half-log dilutions, all in 0.5% DMSO. Each test plate contained variouse controls, induction positive controls (1mM phenobarbital), cytotoxicity positive controls ([…] aflatoxin B1), vehicle controls (0.5% DMSO), and total lysis controls (0.5% DMSO). Cell morphology images were taken using an Essen IncuCyte FLR automated microscope, with six 96-well plates imaged in about 24 minutes. Images were captured and exported and JPEG files. Spent culture media was transfered to black-well plates for the LDH assay, and remaining media was sorted at -80 C for later use. Cells were treated with RLT buffer and frozen until shipped for gene expression analysis. Total RNA was isolated from the cell suspension in 75 uL of Buffer RLT (Qiagen, Germantown, MD 20874) by Quintiles/Expression Analysis (Durham, NC) using a custom isolation procedure. Total RNA from each plate well was transferred to a preamplification plate. Fluidigm's 96.96 Dynamic ArrayTM (Fluidigm, Amsterdam, the Netherlands) technology was used for gene expression analyses by quantitative reverse transcription polymerase chain reaction (qRT-PCR, performed by Quintiles/Expression Analysis, Durham, NC)89. Standard TaqManTM Assays (Applied Biosystems/ThermoFisher Scientific, Foster City, CA) were used to assess the expression of 93 genes selected based on their selectivity and sensitivity to important hepatic receptors known to be modulated by environmental chemicals; importance in human hepatocyte functionality; and hepatotoxicity. […]
`c1ccc2c(c1)Cc1ccccc1-2` was tested, and the outcome was “inactive”.
In the case of `CC1=C(/C=C/C(C)=C/C=C/C(C)=C/C(=O)O)C(C)(C)CCC1`, the AC50 is reported as 4.34 µM (active).
With `CCCCCCCCOC(=O)CCCCCCCCC(=O)OCCCCCCCC` the outcome was “inactive”.
With `O=C(O)c1ccccc1C(c1ccc(O)cc1)c1ccc(O)cc1` the outcome was “inactive”.
With `CCc1nn(C2CCCCC2)c2cc(C3(C#N)CCC(C(=O)O)CC3)ccc12` (stereo not given) the AC50 was 50.6 µM (active).
In the case of `CC(C)(C)CC(C)(C)c1ccc(O)c(-n2nc3ccccc3n2)c1`, the AC50 is reported as 50 µM (active).
In the case of `CCCCC(CC)COC(=O)CCCCC(=O)OCc1ccccc1` (stereo not given), the outcome is reported as “inactive”.
With `COc1ccc([N+](=O)[O-])cc1N` the outcome was “inactive”.
For `CCCCC(CC)COC(=O)CCCCC(=O)OCC(CC)CCCC` (stereo not given), the outcome was “inactive”.
In the case of `CCC(C)(C)C1CCC(O)CC1` (stereo not given), the outcome is reported as “inactive”.
With `O=C(OCCOCCOC(=O)c1ccccc1)c1ccccc1` the outcome was “inactive”.
`CCCCCCCC(=O)O` was tested, and the outcome was “inactive”.
`CCc1ccc(CCOc2ccc(CC3SC(=O)NC3=O)cc2)nc1` (stereo not given) was tested, and the AC50 was 85.9 µM (active).
In the case of `CC(C)(C)c1cc(C(C)(C)C)c(O)c(C(C)(C)C)c1`, the outcome is reported as “inactive”.
For `Cc1cc(C)c(O)c(C)c1`, the outcome was “inactive”.
For `CC(=O)NC1(c2cccc(F)c2)CCN(CC[C@@]2(c3ccc(Cl)c(Cl)c3)CN(c3ccccc3)C(=O)CO2)CC1`, the AC50 was 13.1 µM (active).
In the case of `CCCCCCCCCCCCc1ccccc1S(=O)(=O)O`, the AC50 is reported as 80.7 µM (active).
`CC(O)CO` (stereo not given) was tested, and the outcome was “inactive”.
For `Nc1cccc2c(N)cccc12`, the AC50 was 50 µM (active).
For `O=c1c(-c2ccc(O)cc2)coc2cc(O)ccc12`, the outcome was “inactive”.
In the case of `CC[C@H](c1ccc(O)cc1)[C@@H](CC)c1ccc(O)cc1`, the AC50 is reported as 76.7 µM (active).
With `CCCCCCCCCCCCCCCS(=O)(=O)Oc1ccccc1` the outcome was “inactive”.
For `COC(=O)CCCCC(=O)OC`, the outcome was “inactive”.
For `CN1CCN(c2ccccc2/C=C2\SCCN(c3ccc(Cl)c(Cl)c3)C2=O)CC1`, the AC50 was 17.4 µM (active).
In the case of `C#C[C@]1(O)CC[C@H]2[C@@H]3CCC4=CC(=O)CC[C@@H]4[C@H]3CC[C@@]21C`, the AC50 is reported as 0.0465 µM (active).
With `Oc1cc2ccccc2c2ccccc12` the outcome was “inactive”.
`CC#C[C@]1(O)CC[C@H]2[C@@H]3CCC4=CC(=O)CCC4=C3[C@@H](c3ccc(N(C)C)cc3)C[C@@]21C` was tested, and the AC50 was 23.9 µM (active).
With `C=C(C)C(=O)OCCC(F)(F)C(F)(F)C(F)(F)C(F)(F)C(F)(F)C(F)(F)F` the outcome was “inactive”.
For `ClC1=C(Cl)C(Cl)(Cl)C(Cl)=C1Cl`, the outcome was “inactive”.
For `OCCC(F)(F)C(F)(F)C(F)(F)C(F)(F)C(F)(F)C(F)(F)F`, the outcome was “inactive”.
`CCCOC(=O)c1ccc(O)cc1` was tested, and the outcome was “inactive”.
`CCOC(=O)CC(O)(CC(=O)OCC)C(=O)OCC` was tested, and the outcome was “inactive”.
With `COCC(C)OCC(C)O` (stereo not given) the outcome was “inactive”.
With `CC(C)CCCCCCOC(=O)CCCCC(=O)OCCCCCCC(C)C` the outcome was “inactive”.
`CC(=O)CC(C)(C)O` was tested, and the outcome was “inactive”.
In the case of `CCN(CC)CCNc1ccc(CNC=O)c2sc3ccc(OC)cc3c(=O)c12`, the AC50 is reported as 26 µM (active).
In the case of `Cc1cc(CCN2CCN(c3nsc4ccccc34)CC2)cc2c1NC(=O)CC2(C)C`, the AC50 is reported as 63.9 µM (active).
In the case of `CCCCOCCO`, the outcome is reported as “inactive”.
`CN(C)C=O` was tested, and the outcome was “inactive”.
With `OC1CCC(C2CCCCC2)CC1` (stereo not given) the outcome was “inactive”.
